In the library only some 15% were active in any assay of this set; here they are far more common.
HCV inh – inhibitors of hepatitis C virus infection | Huh7.5.1 HCVcc-Cre infection, luciferase reporter, 44 h | 340,000 tested, 3.4% active | Potency, µM (doses to about 41.8 µM), most hits filed as inhibitors
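Cells seeded at 1,000/well and cultured 4 h, then compounds added followed by HCVcc-Cre virus (~0.5 moi). After 44 h further culture, luciferase substrate was added, plates held 15 min at room temperature, and luminescence read for 15 sec.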
Sm TGR block – blocks Schistosoma mansoni thioredoxin glutathione reductase | purified TGR, DTNB reduction, TNB absorbance 405 nm | AID 485364 | 360,000 tested, 3% active | Q962Y6 | Potency, µM (highest dose often 114 µM), usual class: inhibitors; further: nearly all actives have a fitted effect of over 60% in size
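TGR 20 nM + NADPH 100 uM (dispensed conc.), cpd preinc 15 min RT; start with NADPH (500 uM addition) then DTNB (15 mM addition). Kinetic TNB absorbance, 405 nm filter. Four-parameter Hill fit across titration.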
Pf growth 48h – P. falciparum growth inhibition at 48 hours (one generation); P. falciparum luciferase growth in erythrocytes, 48 h; Potency, µM (doses to about 28.7 µM), hits mostly inhibitors; 310,000 tested, 5.9% active
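A one-generation exposure of luciferase-tagged malaria parasites in RPMI 1640/Albumax erythrocyte culture, 37 C and 5% CO2. Inhibition is inferred from decreased luminescence after adding detection reagent.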
HCMV antiviral – blocks human cytomegalovirus replication; AID 1259415; activity change, negative = inhibition, % at 57.5 µM; HFF cells, HCMV-luciferase reporter, 72 h; active compounds read low; 410,000 tested, 4.5% active; in the data active means activity change below about -60%; inconclusive means no clear call, values can overlap the other calls; inactive means above about -39%
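After 16 h attachment at 37C, HFF cells received test compound and HCMV-luciferase (1 PFU/cell); reporter luminescence read 72 h later, data normalized against buffer-only and known inhibitor Salinomycin.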
Pf growth 96h – P. falciparum growth inhibition at 96 hours | P. falciparum luciferase reporter growth, 96 h | Potency, µM (highest dose often 28.7 µM), hits mostly inhibitors | 320,000 tested, 6.9% active
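Plates of compound plus infected erythrocytes (2% hematocrit, 0.05% parasitemia final) incubate 96 hours, 37 C, 5% CO2. Detection reagent added; reduced luminescence from the parasites' luciferase reporter flags inhibition.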
SARS PLpro yeast – SARS-CoV PLP inhibition in yeast. S. cerevisiae expressing SARS-CoV PLpro, growth rescue. Potency, µM (highest dose often 32.9 µM), hits mostly activators. 330,000 tested, 0.19% active; calls by dose curve; further: nearly all actives have a fitted effect of over 55% in size
Each line names hits and unclear results; the compound was inactive in the other large screens. Unless noted, the call rests on the fitted dose curve; in most records, active means well fitted curve in the direction sought with a large enough effect; inconclusive means small, poorly fitted or top-dose-only effect, or another doubt; inactive means no such curve, though single readings can be large; an effect the other way counts as inactive or inconclusive.

CCCOc1ccc(C(=O)Nc2ccc(Cl)c(-c3nc4ncccc4o3)c2)cc1	HCMV antiviral inconclusive (no result: HCV inh, Pf growth 48h, Pf growth 96h, SARS PLpro yeast)
CN(C1=C(N2CCCCC2)C(=O)c2ccccc2C1=O)c1ccccc1	HCV inh 13µM, Sm TGR block inconclusive, Pf growth 48h 8.3µM, SARS PLpro yeast inconclusive (no result: Pf growth 96h)
Cc1c(N=Cc2ccc(Cl)o2)c(=O)n(-c2ccccc2)n1C	Sm TGR block 22µM
O=C1N(c2ccccc2C(F)(F)F)O[C@@]1(c1ccccc1)C1CCCCC1	Pf growth 48h 1.5µM, Pf growth 96h inconclusive
Cc1ccc(Cl)cc1NC(=O)OCCN(C)C(=O)Nc1cc(Cl)ccc1C	none (no result: HCV inh, Sm TGR block, Pf growth 48h, Pf growth 96h, SARS PLpro yeast)
CCCN(CCc1cccs1)[C@H]1CCc2c(O)cccc2C1	Pf growth 48h 6.75µM, Pf growth 96h 1.51µM (no result: HCV inh, Sm TGR block, HCMV antiviral, SARS PLpro yeast)
CCCOc1ccc(C(F)(F)F)cc1NC(=O)c1cc(C)on1	none
O=C(c1ccc(Oc2ccccc2)cc1)C1CCCN(C(=O)c2cnccn2)C1 (centres undefined)	none
Cc1nnc(N/N=C/c2cc([N+](=O)[O-])c(N3CCC(C)CC3)cc2N2CCC(C)CC2)n1N	HCV inh 13µM, Sm TGR block inconclusive, Pf growth 48h 5.9µM, HCMV antiviral inconclusive (no result: Pf growth 96h)
CC(C)=CCC[C@](C)(O[C@@H]1O[C@H](CO[C@@H]2O[C@H](CO)[C@@H](O)[C@H](O)[C@H]2O)[C@@H](O)[C@H](O)[C@H]1O)C1CC[C@]2(C)C1C(=O)CC1[C@@]3(C)CC[C@H](O[C@H]4O[C@@H](CO)[C@H](O)[C@@H](O)[C@@H]4O)C(C)(C)C3CC[C@]12C (some centres undefined)	none (no result: Sm TGR block, Pf growth 48h, Pf growth 96h)
O=C1c2nccnc2C(=O)N1c1ccc(F)cc1	none
CC[C@@H]1C=C(C)C[C@H](C)C[C@H](OC)[C@H]2O[C@@](O)(C(=O)C(=O)N3CCCC[C@H]3C(=O)O[C@H](/C(C)=C/[C@@H]3CC[C@@H](O)[C@H](OC)C3)[C@H](C)[C@@H](O)CC1=O)[C@H](C)C[C@@H]2OC	Pf growth 48h 2.33µM, Pf growth 96h 2.62µM (no result: HCMV antiviral)
CCOC(=O)N1CCN(C(=O)Cc2c(C(=O)O)n(C)c3ccccc23)CC1	HCV inh 3.5µM, HCMV antiviral inconclusive
Cc1nc(CN2CCN(C(=O)c3ccc(C(C)(C)C)cc3)CC2)cs1	HCV inh inconclusive, Pf growth 96h 12µM (no result: Pf growth 48h)
CCC(c1nnnn1CCc1ccccc1)N(Cc1ccco1)Cc1cc2cc(C)cc(C)c2[nH]c1=O (centres undefined)	HCV inh 10µM, Sm TGR block 56µM, Pf growth 48h 12µM, HCMV antiviral -71
COc1ccc(C(CNC(=O)c2cccc(S(=O)(=O)Nc3ccccc3OC)c2)N2CCCCC2)cc1 (centres undefined)	HCV inh inconclusive, HCMV antiviral -99.2 (no result: Sm TGR block, Pf growth 48h, Pf growth 96h, SARS PLpro yeast)
Cc1ccccc1C(=O)NC1CCN(CC(=O)NCc2ccccc2)CC1	none
COc1ccc(NC(=O)C2CCN(c3nc4ccccc4[nH]3)CC2)cc1OC	HCMV antiviral inconclusive (no result: HCV inh, Pf growth 48h, Pf growth 96h, SARS PLpro yeast)
COc1cc(CC(=O)N2CCN(S(=O)(=O)c3ccc(C)cc3)CC2)cc(OC)c1OC	none (no result: Sm TGR block, Pf growth 48h, Pf growth 96h)
CCn1cc(C2=NOC(C(=O)Nc3cc(OC)c(Cl)cc3OC)C2)c(C)n1 (centres undefined)	Pf growth 48h inconclusive
CC(C)(C)NCC(O)c1cc(O)cc(O)c1 (centres undefined)	none
Cc1ccc(CNC(=O)C2CCC(=O)N2CCc2ccccc2)cc1 (centres undefined)	none
Cc1ccc(COC(=O)c2nn(C)c(=O)c3ccccc23)cc1	HCV inh 10µM, HCMV antiviral -92.0
COc1ccc(C(=O)CSc2nnc(-c3ccccc3)o2)cc1	Pf growth 96h inconclusive
COC(=O)c1ccc(Cn2cc(C(F)(F)F)cc([N+](=O)[O-])c2=O)cc1	none
O=C(Nc1ccccc1C(=O)N1CCCC1)c1ccc(Cl)c([N+](=O)[O-])c1	Pf growth 96h inconclusive
COc1ccc(NC(=S)NCc2ccco2)c(OC)c1	none (no result: Pf growth 48h)
COC(=O)[C@@]1(Cc2ccccc2)[C@@H]2C(=CC(=O)[C@H]2CC(=O)C(=O)N(C)C)CN1C(=O)c1ccccc1	HCV inh inconclusive, Sm TGR block inconclusive, Pf growth 48h inconclusive, Pf growth 96h 10.4µM (no result: HCMV antiviral)
Cc1noc(/C=C/c2cccs2)c1S(=O)(=O)N1CCC(C(=O)NCCCN2CCC(C)CC2)CC1	HCV inh 11µM
CC(OC(=O)C1CCN(c2ccc(C(F)(F)F)cn2)CC1)C(=O)c1ccccc1 (centres undefined)	none (no result: SARS PLpro yeast)
COC(=O)C1=C(C(=O)OC)SC2(S1)C(C(=O)OC)=C(C(=O)OC)SC1=C2c2cc(C)cc(C)c2NC1(C)C	Pf growth 48h 5.86µM, Pf growth 96h inconclusive (no result: SARS PLpro yeast)
O=C1CC2OCC=C3CN4CCC56c7cc([N+](=O)[O-])ccc7N1C5C2C3CC46 (centres undefined)	Pf growth 48h inconclusive, HCMV antiviral -88.2
CC[C@]1(O)CC2CN(CCc3c([nH]c4ccccc34)[C@@](C(=O)OC)(c3cc4c(cc3OC)N(C)[C@H]3[C@@](O)(C(=O)OC)[C@H](OC(C)=O)[C@]5(CC)C=CCN6CC[C@]43[C@@H]65)C2)C1 (some centres undefined)	Pf growth 48h 0.48µM, Pf growth 96h 0.85µM (no result: HCV inh, Sm TGR block, HCMV antiviral, SARS PLpro yeast)
CCOc1cc(/C=C2\COc3ccccc3C2=O)ccc1OCC(=O)N(C)C	HCV inh inconclusive, Sm TGR block inconclusive, Pf growth 48h 14.7µM, Pf growth 96h inconclusive
CCCc1cc(=O)oc2cc(OC(C)C(=O)NCc3ccccn3)c(Cl)cc12 (centres undefined)	Pf growth 96h 10.4µM
COc1cc(CN(C(=O)c2oc3ccccc3c2C)C2CCS(=O)(=O)C2)cc(OC)c1OC (centres undefined)	none (no result: HCV inh, Pf growth 48h, Pf growth 96h, SARS PLpro yeast)
Cc1noc(/C=C/c2ccco2)c1S(=O)(=O)N1CCC(C(=O)NCc2ccco2)CC1	HCV inh inconclusive, Sm TGR block inconclusive, Pf growth 48h 13µM, HCMV antiviral -73 (no result: Pf growth 96h)
CCCCNc1c(-c2ccc(OC)c(SC(C)CC)c2)nc2ccc(Cl)cn12 (centres undefined)	HCV inh inconclusive (no result: Sm TGR block, Pf growth 48h, Pf growth 96h)
COc1ccccc1CNC(=O)COc1cc2c(c3oc(=O)cc(C)c13)CCC(C)(C)O2	HCV inh 3.55µM, Pf growth 48h inconclusive, Pf growth 96h 3.7µM
Cc1ccc(S(=O)(=O)Nc2cc(C)c(O)c(Sc3n[nH]c(C)n3)c2)cc1	Sm TGR block 44.7µM
Nc1ncnc2c1ncn2[C@@H]1O[C@H](CNC(=O)[C@@H]2CCC(=O)N2)[C@@H](O)[C@H]1O	none (no result: Sm TGR block, Pf growth 48h, HCMV antiviral, Pf growth 96h)
CCOc1ccc(OCc2ccc(C(=O)N/N=C(\C)c3ccccn3)cc2)cc1	HCV inh inconclusive, Pf growth 48h 0.37µM, HCMV antiviral -85.4, Pf growth 96h 0.37µM
O=S(=O)(NC1CCN(Cc2ccccc2)CC1)c1ccc2ccccc2c1	Pf growth 48h inconclusive
Cc1nc2nc(-c3ccc(F)cc3)cn2nc1C	none
COc1ccc(N2CCN(C(CNC(=O)c3ccc4c(c3)OCO4)c3cccnc3)CC2)cc1 (centres undefined)	Pf growth 96h inconclusive
COc1cc(NC(=O)COCc2cc(-c3ccc(F)cc3)on2)cc(OC)c1OC	none (no result: HCV inh, Pf growth 48h, Pf growth 96h, SARS PLpro yeast)
Cc1ccc(Cn2ccnc2SCC(=O)NC2CCCC2)cc1	none
CCc1cc(=O)oc2c3c(cc(OCC(=O)NCc4ccco4)c12)OC(C)(C)CC3	HCV inh 1.3µM, Pf growth 96h inconclusive (no result: HCMV antiviral)
